Results on seven molecules are retold here after PubChem BioAssay (NCATS).

Inconclusive results are not listed. Activity calls are given as the source filed them. Unless noted, calls follow the shape of the dose curve; as a rule, active = well fitted curve in the direction sought with a large enough effect; inconclusive = small, poorly fitted or top-dose-only effect, or another doubt; inactive = no such curve, though single readings can be large; an effect the other way counts as inactive or inconclusive.

Assay [1] in a line: Quantitative High-Throughput drug screen in 47 multiple myeloma cell lines against the NCATS MIPE library collection: VP6_DJ cell viability assay (AID 1919867). Also: nearly all actives have a fitted effect of over 40% in size. The procedure, abridged:
(§1)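 qHTS format: cells plated (500/well), pin-dosed with MIPE 4.0 compounds, kept 48 h at 37 °C. Readout was CellTiter-Glo luminescence, median RLU.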

Assay [2] in a line: Quantitative High-Throughput drug screen in 47 multiple myeloma cell lines against the NCATS MIPE library collection: OPM2_DSMZ cell viability assay (AID 1919872). Also: nearly all actives have a fitted effect of over 30% in size. The essentials:
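We plated 500 myeloma cells per well, pinned in MIPE 4.0 compounds, and incubated for 48 hours at 37C. ATP was then quantified with CellTiter-Glo, with DMSO and media-only wells defining 100% and 0%.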

A short description of assay [3]: qHTS drug screen for cell cycle checkpoint inhibitors in PARPi-resistant BRCA-mutant ovarian cancer cell lines. (AID 1963452; calls by dose curve). The note with it: PEO1/OlaR viability, CellTiter-Glo luminescence, 96 h, stronger effect = lower value. The essentials: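 PEO1, PEO4 and PEO1/OlaR ovarian cancer cells, 600 per well, exposed 96 h at 37C to a dilution series. Viability read by CellTiter-Glo luminescence, normalized to DMSO and empty wells; activity summarized as Z-AUC.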
In general terms: Quantitative high-throughput screening tests each substance at several concentrations.

Assay [4] in a line: qHTS for identification of novel therapeutic agents for treatment of microphthalmiaassociated transcription factor (MiT) renal cell carcinoma (RCC) (AID 1963991). The note with it: CellTiter-Glo, 48 h, stronger effect = lower value. The essentials: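 Three TFE3-fusion RCC lines (UOK109, UOK124, UOK145), 500 cells/well in complete medium, were treated with MIPE 4.0 compounds for 48 hours at 37 C. Viability was by CellTiter-Glo luminescence, normalized to DMSO (100%) and empty wells (0%); curves fitted over 11 concentrations.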

Assay [5] in a line: qHTS profiling for inhibitors of Plasmodium falciparum proliferation (AID 504749).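 Also: 0% = DMSO vehicle and full inhibition = artemisinin control; nearly all actives have a fitted effect of over 60% in size.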 The note with it: P. falciparum in erythrocytes, SYBR Green DNA, 72 h, at 28.7 µM (top of the series). The essentials: (§2)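 Quantitative HTS: compounds pinned into medium, infected erythrocytes added (0.3% parasitemia, 2.5% hematocrit), 72 h culture at 37 C under 5% CO2. Saponin/Triton lysis with SYBR Green I, overnight RT, then fluorescence read.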

Another assay deals with 3D7. The assay is described as above. Conditions: P. falciparum in erythrocytes, SYBR Green DNA, 72 h; series mostly up to 28.7 µM. The procedure, abridged: as §2
A further assay concerns 7G8. The assay is described as above. Conditions: P. falciparum in erythrocytes, SYBR Green DNA, 72 h; series mostly up to 28.7 µM. The procedure, abridged: as §2
The next assay has as its system AA1029. Described as above. Conditions: P. falciparum in erythrocytes, SYBR Green DNA, 72 h; series mostly up to 28.7 µM. The procedure, abridged: as §2
Assay [6] is described as follows: Quantitative High-Throughput drug screen in 47 multiple myeloma cell lines against the NCATS MIPE library collection: PCM6_Riken cell viability assay (AID 1919870). Also: nearly all actives have a fitted effect of over 30% in size. Also: potency is read from the fitted curve at half-maximal effect. The procedure, abridged: as §1
Assay [7] can be described thus: Quantitative High-Throughput drug screen in 47 multiple myeloma cell lines against the NCATS MIPE library collection: RPMI8226_ATCC cell viability assay (AID 1919871). Also: nearly all actives have a fitted effect of over 30% in size. The procedure, abridged: as §1
A short description of assay [8]: Quantitative High-Throughput drug screen in 47 multiple myeloma cell lines against the NCATS MIPE library collection: UTMC2_PLB cell viability assay (AID 1919868). Also: nearly all actives have a fitted effect of over 55% in size. Also: potency is read from the fitted curve at half-maximal effect. The essentials: as §1
Assay [9] is described as follows: Quantitative High-Throughput drug screen in 47 multiple myeloma cell lines against the NCATS MIPE library collection: PE2_PLB cell viability assay (AID 1919869). Also: nearly all actives have a fitted effect of over 35% in size. The essentials: as §1
A short description of assay [10]: Quantitative High-Throughput drug screen in 47 multiple myeloma cell lines against the NCATS MIPE library collection: KMS11_JCRBsus cell viability assay (AID 1919873). Also: nearly all actives have a fitted effect of over 50% in size. The procedure, abridged:
as §1

The nature of assay [11]: Quantitative High-Throughput drug screen in 47 multiple myeloma cell lines against the NCATS MIPE library collection: KMS28BM_JCRB cell viability assay (AID 1919874). Also: nearly all actives have a fitted effect of over 35% in size. The essentials: as §1
Assay [12] in a line: KB-8-5-11 P-gp reporter qHTS against the NCATS DSHEA and TCM libraries (AID 1919977). Also: 0% is about no effect. The essentials: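 P-gp-overexpressing KB-8-5-11 cells (500/well) were plated in colchicine-free DMEM with 10% FBS, attached ~4 h, then exposed to substance titrations for ~72 h at 37C. Viability was read by CellTiter-Glo luminescence.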
The mark [13] stands for this setting: measured here: PEO1 parental Z-AUC.
[14] abbreviates: TFE3-RCC UOK109 viability, measured here: UOK109 Z-AUC.
The mark [15] stands for this setting: TFE3-RCC viability, measured here: UOK124 Z-AUC.
Setting [16] is: TFE3-RCC viability, measured here: UOK145 Z-AUC.

With `O=P1(N(CCCl)CCCl)NCCCO1` (stereo unspecified), the Potency result (in assay [1]; in the assay with 3D7; in the assay on 7G8; in the assay with AA1029) was “inactive” throughout. Moreover, the call in assay [2] was inactive. In addition, the figures for the Z-AUC in assay [3], in [3] (setting [13]) and in assay [3] (measured here: PEO4 Z-AUC) were 1.32 (inactive), 1.49 and 1.45, respectively. Further, the z-score in assay [4] (setting [14]) is 0.655; in [4] (setting [15]), 0.953; in assay [4] (setting [16]) it was 1.4. The activity, negative = inhibition in [5] (parasite line A) is 11.3% (inactive); in [5] (parasite line B), 6.9% (inactive).
Consider `CN1C(=O)COc2c(C(=O)NC3CN4CCC3CC4)cc(Cl)cc21` (stereo unspecified), for which the Potency entry (in [1]; in [6]; in [7]; in the assay on 3D7; with AA1029) was “inactive” throughout. Moreover, in assay [2], the molecule was called inactive. Further, the results for the Z-AUC in [3], in assay [3] (setting [13]) and in assay [3] (measured here: PEO4 Z-AUC) were -0.165 (inactive), -0.0882 and 0.485, respectively. For the same molecule, the activity, negative = inhibition in assay [5] (parasite line A) was 7.89% (inactive); in assay [5] (parasite line B), 7.46% (inactive).
Regarding `CC(C)c1cccc(C(C)C)c1O`, the Potency entry in assay [1], in [8], in assay [9], in assay [6], in assay [7] and in [10] was “inactive” in each case. In addition, the Potency result in the assay with 3D7, in the assay with 7G8 and in the assay with AA1029 was “inactive” throughout. The molecule was called inactive in [2] and in assay [11]. Also, the Z-AUC in assay [3] is 0.183 (inactive); in [3] (setting [13]), 0.696; in assay [3] (measured here: PEO4 Z-AUC) it was 0.584. For the same molecule, the z-score is -1.1 in assay [4] (setting [14]), 0.663 in assay [4] (setting [15]) and 0.666 in assay [4] (setting [16]). The activity, negative = inhibition was 13.6% (inactive) in assay [5] (parasite line A) and 4.13% (inactive) in assay [5] (parasite line B).
`CN1C(=O)CCS(=O)(=O)C1c1ccc(Cl)cc1` (stereo unspecified): the Potency result (in assay [1]; in assay [9]; in assay [6]; with 3D7; with 7G8; in the assay with AA1029) was “inactive” each time. In addition, the molecule was called inactive in assay [2] and in [11]. In addition, the results for the Z-AUC in assay [3], in assay [3] (setting [13]) and in assay [3] (measured here: PEO4 Z-AUC) were 1.64 (inactive), 1.76 and 1.36, respectively. The z-score in assay [4] (setting [14]) is 0.949; in assay [4] (setting [15]), 0.189; in assay [4] (setting [16]), 0.774. Moreover, the figures for the activity, negative = inhibition in assay [5] (parasite line A) and in assay [5] (parasite line B) were -12.8% (inactive) and -22.5% (inactive), respectively.
With `O=C(O)CCCc1ccc(N(CCCl)CCCl)cc1`, the Potency in assay [8] was 18.7 µM (active); in assay [6], 16.6 µM (active). Also, the Potency entry (in assay [9]; in assay [10]; in the assay with 3D7; with AA1029) was “inactive” in each case. In assay [2], the result was inactive. The Z-AUC was 0.915 (inactive) in assay [3], 0.822 in assay [3] (setting [13]) and 1.2 in assay [3] (measured here: PEO4 Z-AUC). For the same molecule, the activity, negative = inhibition was -9.59% (inactive) in assay [5] (parasite line A) and 1.97% (inactive) in assay [5] (parasite line B).
Take `Cc1ccc(C(C)C)c(O)c1`: the molecule was classed as inactive in [12].
As to `C[C@]12CC[C@@H]3c4ccc(OC(=O)N(CCCl)CCCl)cc4CC[C@H]3[C@@H]1CC[C@@H]2OP(=O)(O)O`, the Potency entry in assay [9], in assay [6], in assay [7] and in [10] was “inactive” throughout. The outcome in [2] and in assay [11] was inactive. In addition, the Z-AUC in [3] is 0.291 (inactive); in assay [3] (setting [13]), 1.75; in assay [3] (measured here: PEO4 Z-AUC), 1.95.
